Experimental data from PubChem BioAssay AID488969 (Vanderbilt High Throughput Screening Facility, 2010).
Whole data set: some 110,000 compounds, median “z-score” near -0.1, cut for the highest 2% near 2. This is one part of a sample in which the highest values are shown more often than they occur. Active and inactive are the calls of the source.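 Rule for the calls: active = z-score in the third read window above 3 or below -3; inactive = the rest.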

What follows are compounds tested against Metabotropic glutamate receptor 8 (Rattus norvegicus) (UniProt P70579) (assay: rat mGluR8 modulators via GIRK flux, primary screen, cell-based, thallium flux, HTS (AID 488969)). Conditions: HEK293 rat mGluR8, GIRK (G protein-gated inwardly rectifying potassium channel) thallium flux, FluoZin2; at 10 µM; stronger effect = higher value; submaximal glutamate (EC20) added with thallium.
Chain of Metabotropic glutamate receptor 8 (Rattus norvegicus) (P70579 whole entry, looked up): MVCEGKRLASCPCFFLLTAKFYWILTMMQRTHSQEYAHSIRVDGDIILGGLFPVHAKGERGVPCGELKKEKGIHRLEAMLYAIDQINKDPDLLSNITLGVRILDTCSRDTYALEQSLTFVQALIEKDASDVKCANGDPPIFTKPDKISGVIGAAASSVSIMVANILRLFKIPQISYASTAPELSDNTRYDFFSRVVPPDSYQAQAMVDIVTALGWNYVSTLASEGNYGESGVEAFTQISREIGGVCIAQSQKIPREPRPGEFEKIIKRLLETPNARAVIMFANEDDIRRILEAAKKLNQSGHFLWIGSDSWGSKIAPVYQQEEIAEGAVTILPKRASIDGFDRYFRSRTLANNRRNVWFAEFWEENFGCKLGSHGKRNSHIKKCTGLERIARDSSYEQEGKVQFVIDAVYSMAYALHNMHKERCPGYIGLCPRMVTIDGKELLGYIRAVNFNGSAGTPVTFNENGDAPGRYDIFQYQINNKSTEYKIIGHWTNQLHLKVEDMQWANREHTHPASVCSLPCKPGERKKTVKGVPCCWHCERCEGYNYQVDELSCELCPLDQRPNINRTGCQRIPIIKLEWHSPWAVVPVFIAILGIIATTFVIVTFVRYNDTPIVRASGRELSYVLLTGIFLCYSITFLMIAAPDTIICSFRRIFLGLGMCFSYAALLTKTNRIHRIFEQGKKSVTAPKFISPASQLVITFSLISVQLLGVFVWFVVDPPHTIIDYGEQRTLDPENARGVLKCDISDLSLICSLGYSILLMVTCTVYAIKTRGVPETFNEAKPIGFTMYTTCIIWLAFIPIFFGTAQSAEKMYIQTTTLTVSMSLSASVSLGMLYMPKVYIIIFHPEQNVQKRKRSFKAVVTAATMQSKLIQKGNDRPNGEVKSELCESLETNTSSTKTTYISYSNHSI

First: O=C(C1CCCCN1S(=O)(=O)c1ccc(F)cc1)N1CCN(c2ccccc2F)CC1 (centres undefined)
Second: COc1ccc(S(=O)(=O)N2CCC(C(=O)N3CCN(c4ccccc4OC)CC3)CC2)cc1
The z-score of the first is lower: -0.386 for the first, -0.274 for the second.

Going from COc1ccc2[nH]c(C)c(C(=O)CN3CC(C)OC(C)C3)c2c1 (centres undefined) to COc1ccc2c(C(=O)CN3CC(C)OC(C)C3)c[nH]c2c1 (centres undefined), the z-score falls from 2.96 to -0.0527.

First: COc1ccc2[nH]c(C)c(C(=O)CN3CCOCC3)c2c1
Second: COc1ccc(NC(=S)Nc2ccc(S(=O)(=O)N3CCOCC3)cc2)c(OC)c1
The z-score of the first is lower: 0.0884 for the first, 0.108 for the second.

Compared with O=S1(=O)CC(N2CCOCC2)c2ccccc21 (centres undefined), Cc1onc(-c2ccccc2Cl)c1C(=O)NC1CCS(=O)(=O)C1 (centres undefined) is lower in z-score: -0.0158 for the first, -0.0472 for the second.

Going from COc1ccc(CNC(=O)CSc2ccc(Br)cc2)cc1OC to COc1ccc(CNC(=O)CCc2c(C)nc3ncnn3c2C)cc1, the z-score rises from 0.192 to 0.418.

First: CN(CCCC(=O)NCc1ccco1)S(=O)(=O)c1ccccc1
Second: Cc1ccc(N(CC(=O)NCc2ccco2)S(=O)(=O)c2ccccc2)cc1
The z-score of the first is higher: 2.39 for the first, 0.374 for the second.

Compared with COc1ccc(S(=O)(=O)N(C)CC(=O)NCc2ccco2)cc1, Cc1ccc(CNC(=O)C(Cc2ccccc2)NS(=O)(=O)c2cccs2)cc1 (centres undefined) is higher in z-score: -0.29 for the first, -0.105 for the second.

Compared with CCC(C)NC(=O)COc1ccc(Br)c(C)c1 (centres undefined), CCOC(=O)CC(=O)Nc1ccc(C)cc1 is lower in z-score: 0.482 for the first, -0.33 for the second.

Compared with CN(C(=O)COC(=O)C1CCN(S(=O)(=O)c2cccs2)CC1)C1CCS(=O)(=O)C1 (centres undefined), NC(=O)C1CCN(Cc2nc3ccccc3c(=O)[nH]2)CC1 is lower in z-score: 0.776 for the first, -0.276 for the second.

Going from Cc1ccc(Cn2c(NCCc3ccccc3)nc3c2c(=O)n(C)c(=O)n3C)cc1 to C=CCn1c(NCCc2ccccc2)nc2c1c(=O)n(C)c(=O)n2C, the z-score rises from -0.251 to 0.0292.

First: CC(C)n1c(NCCc2ccccc2)nc2c1c(=O)n(C)c(=O)n2C
Second: Cn1c(N)c(C(=O)c2ccccc2)c(=O)n(C)c1=O
The z-score of the first is higher: 2.39 for the first, -0.397 for the second.

Compared with COc1nc2ccccc2c(=O)n1OCC(C)C, COn1c(=S)[nH]c2ccccc2c1=O is higher in z-score: 0.0226 for the first, 1.06 for the second.

Compared with CCOc1cc2[nH]c(=S)n(CCN3CCC(C)CC3)c(=O)c2cc1OCC, CCOc1cc2[nH]c(=S)n(CCCN(CC)CC)c(=O)c2cc1OCC is lower in z-score: 0.809 for the first, -0.475 for the second.

Compared with CC(C)n1c(=S)[nH]c2ccccc21, CC(C)n1c(=O)[nH]c2ccccc21 is higher in z-score: -0.0644 for the first, 1.11 for the second.

First: CC(C)N(CCn1c(=S)[nH]c2ccccc2c1=O)C(C)C
Second: CN(C)CCn1c(=S)[nH]c2ccccc2c1=O
The z-score of the first is higher: 2.64 for the first, -0.191 for the second.

Going from CCN(CC)CCn1c(=S)[nH]c2ccccc2c1=O to CCN(CC(=O)c1c(N)n(C)c(=O)n(C)c1=O)c1cccc2ccccc12, the z-score rises from -2.46 to 2.55.

Going from Cc1ccc(Cn2c(CN3CC(C)OC(C)C3)nc3c2c(=O)[nH]c(=O)n3C)cc1 (centres undefined) to CCCCCOC(=O)Cn1c(N2CCOCC2)nc2c1c(=O)[nH]c(=O)n2C, the z-score falls from 0.0226 to -0.228.

Compared with O=C(CSc1nnc(-c2ccc(F)cc2)o1)Nc1ccccc1N1CCOCC1, O=C(CSc1nnc(-c2ccco2)n1-c1ccccc1)N1CCc2ccccc21 is higher in z-score: -0.906 for the first, 0.00192 for the second.

Going from CN(C)c1ccc(/C=N\Nc2nc(-c3ccccc3)cc(=O)[nH]2)cc1 to CN(C)C(=O)C(=O)c1c(-c2ccccc2)cc2ccccn12, the z-score falls from -0.138 to -0.294.

First: CC(=O)Nc1ccc(N(C(=O)Cc2c[nH]c3ccccc23)C(C(=O)NC2CCCCC2)c2ccco2)cc1 (centres undefined)
Second: Cc1ccc(C2CC(=O)c3cnc(NC(=O)c4ccco4)nc3C2)cc1 (centres undefined)
The z-score of the first is higher: 1.17 for the first, -0.398 for the second.

First: Cc1ccccc1-c1nc(-c2ccc(NC(=O)c3ccc(Br)o3)cc2)no1
Second: Cc1ccc(NC(=S)c2nc3ccccc3s2)cc1
The z-score of the first is lower: 0.0114 for the first, 0.791 for the second.

Compared with N#CNC(=Nc1cccc(F)c1)SCc1cccc(F)c1, Cc1cccc(NC(=S)c2nc3ccccc3s2)c1 is higher in z-score: -0.141 for the first, 0.84 for the second.

Compared with CCC(C)NC(=O)CSc1nc2c(sc(=S)n2Cc2ccco2)c(=O)n1-c1ccccc1 (centres undefined), CN(CC(=O)Nc1ccccc1Br)Cc1nc2ccccc2c(=O)[nH]1 is higher in z-score: 0.437 for the first, 0.733 for the second.

Going from Cc1ccc2[nH]c(=O)c(CN(Cc3cccs3)S(=O)(=O)c3ccc4c(c3)OCCO4)cc2c1 to Cc1ccc(C2C(/C=C3/SC(=S)NC3=O)=C(c3cccs3)Oc3ccccc32)cc1 (centres undefined), the z-score rises from 0.0485 to 2.55.

Compared with CCOC(=O)Cc1csc(SCC(=O)Nc2cccc(Cl)c2)n1, O=C(CCC(=O)OCC(=O)c1cccc([N+](=O)[O-])c1)Nc1ccccc1Cl is lower in z-score: 0.368 for the first, 0.0825 for the second.

Going from COc1cc2cc(CN(CCc3ccccc3C)C(=S)NCCCN(C)C)c(=O)[nH]c2cc1OC to COc1cc2[nH]c(=O)n(CCCCCC(=O)N3CCN(c4ccccc4)CC3)c(=O)c2cc1OC, the z-score falls from 0.66 to -0.317.

First: CCCC(=O)N=C1SC2CS(=O)(=O)CC2N1c1ccc(-c2nc3ccc(C)cc3s2)cc1 (centres undefined)
Second: CC(=O)N=C1SC2CS(=O)(=O)CC2N1c1ccc(-c2nc3ccc(C)cc3s2)cc1 (centres undefined)
The z-score of the first is lower: -0.238 for the first, 0.0589 for the second.

First: Cc1ccc2nc(-c3ccc(N4C(=N)SC5CS(=O)(=O)CC54)cc3)sc2c1 (centres undefined)
Second: Cc1ccc(C)c(NC(=S)N2CCC(c3nc4ccccc4s3)CC2)c1
The z-score of the first is higher: 2.09 for the first, 0.656 for the second.

First: O=C(NCCCN1CCCCC1)c1ccc2c(c1)NC(=O)C(N1CCCCC1)S2 (centres undefined)
Second: O=C(NCCCN1CCCCCC1)c1ccc2c(c1)NC(=O)C(N1CCOCC1)S2 (centres undefined)
The z-score of the first is higher: 0.905 for the first, 0.756 for the second.

First: CC1CC(C)CN(CCCNC(=O)c2ccc3c(c2)NC(=O)C(N2CCCCC2)S3)C1 (centres undefined)
Second: COc1cc2[nH]c(=O)n(CCC(=O)N3CCC(N4CCCCC4)CC3)c(=O)c2cc1OC
The z-score of the first is higher: 2.18 for the first, 0.8 for the second.

Compared with S=C(Nc1ccc(Cl)cc1)c1nc2ccccc2s1, S=C(Nc1ccccc1)c1nc2ccccc2s1 is higher in z-score: 0.236 for the first, 2.64 for the second.

First: Cc1cc(SCC(=O)c2cc(C)n(C)c2C)nc2ccccc12
Second: Cc1ccccc1CSCC(=O)c1c(N)n(C)c(=O)n(C)c1=O
The z-score of the first is higher: -0.0351 for the first, -0.253 for the second.

First: Cn1c(=O)oc2cc(S(=O)(=O)NC3CCN(Cc4ccccc4)CC3)ccc21
Second: O=c1[nH]cnc2sc3c(c12)CCN(Cc1ccccc1)C3
The z-score of the first is lower: -0.316 for the first, 0.233 for the second.

First: O=c1oc2ccccc2cc1-c1csc(NN=C2CCCCC2)n1
Second: O=C1C=C(NCc2ccccc2)CCC1
The z-score of the first is lower: -0.185 for the first, -0.0868 for the second.

Going from O=C(NNC(=O)C1CCCO1)c1ccc(F)cc1 (centres undefined) to Cc1c(CCOC(=O)C2C3CC4CC(C3)CC2C4)sc[n+]1CC(=O)c1ccc(Br)cc1 (centres undefined), the z-score rises from -0.154 to 2.48.

First: CCOCc1nnc(NC(=O)c2cccs2)s1
Second: CCNC(=O)NC(=O)C(C)OC(=O)c1cccnc1SC (centres undefined)
The z-score of the first is higher: 0.125 for the first, -0.0754 for the second.

Going from Cc1ccc(Nc2nc(Oc3ccc(=O)[nH]n3)nc(N(C)C)n2)cc1 to Cc1nc(CS(=O)c2ccc(Cl)cc2)cc(NCc2ccc(Cl)cc2Cl)n1 (centres undefined), the z-score rises from -0.00557 to 0.31.

Compared with COCCCNC(=O)C(C#N)c1nc2ccccc2nc1N1CCCC1 (centres undefined), N#Cc1nc(COc2cccc(Cl)c2)oc1N1CCCC1 is higher in z-score: -0.459 for the first, -0.382 for the second.

First: CCN(CC)P1(=O)OC(c2cc(OC)c(OC)c(OC)c2)=Nc2c1c(C)nn2-c1ccccc1 (centres undefined)
Second: CCc1nc(C)cn1S(=O)(=O)c1cc(C)c(OC)cc1C
The z-score of the first is lower: -1.4 for the first, 0.289 for the second.

Compared with CC(C)N1CC(C(=O)Nc2ccc(Br)c(Cl)c2)CC1=O (centres undefined), COc1ccc(NC(=S)NC(NC(=O)c2ccccc2Cl)C(Cl)(Cl)Cl)c([N+](=O)[O-])c1 (centres undefined) is lower in z-score: 0.0942 for the first, -0.469 for the second.

Compared with CC(C)(C)S(=O)(=O)c1ccc(S(=O)(=O)C(C)(C)C)s1, CCS(=O)(=O)c1ccc(S(=O)(=O)CC)s1 is lower in z-score: 2.32 for the first, -0.137 for the second.

First: CC(C)(C)S(=O)(=O)c1nc2ccccc2s1
Second: CCc1nc(C)cn1S(=O)(=O)c1cc(Cl)c(OC)cc1Cl
The z-score of the first is lower: 0.279 for the first, 2.99 for the second.

Compared with CCc1nc(C)cn1S(=O)(=O)c1cc(Br)c(C)cc1OC, CCOc1nc(-c2ccc(Cl)cc2Cl)ccc1C#N is lower in z-score: -0.193 for the first, -0.211 for the second.

Compared with O=C(O)c1ccccc1NC(=S)NC(NC(=O)c1ccccc1[N+](=O)[O-])C(Cl)(Cl)Cl (centres undefined), COC(=O)c1ccccc1NC(=S)NC(NC(=O)c1ccccc1[N+](=O)[O-])C(Cl)(Cl)Cl (centres undefined) is higher in z-score: -0.103 for the first, 2.67 for the second.

Going from O=C(NC(NC(=S)Nc1ccccc1C(=O)O)C(Cl)(Cl)Cl)c1ccco1 (centres undefined) to COc1ccccc1NC(=S)NC(NC(=O)c1ccco1)C(Cl)(Cl)Cl (centres undefined), the z-score falls from -0.106 to -0.246.

First: N#Cc1nc(Cc2ccccc2)oc1N1CCN(c2cccc(Cl)c2)CC1
Second: O=c1[nH]c(CN2CCN(Cc3ccccc3)CC2)nc2sc3c(c12)CCC3
The z-score of the first is higher: 0.287 for the first, -0.568 for the second.

Going from Cc1ncsc1CCOC(=O)C1C2CC3CC(C2)CC1C3 (centres undefined) to Cc1c(CCOC(=O)CC23CC4CC(CC(C4)C2)C3)sc[n+]1CC(=O)c1ccc(Br)cc1, the z-score rises from 0.00939 to 0.0917.

Going from CCOc1cc2[nH]c(=O)n(CCCCC(=O)N3CCCCCC3)c(=O)c2cc1OCC to CCOc1ccccc1C1CC(c2ccc(F)cc2)Nc2nc(N)nn21 (centres undefined), the z-score falls from 2.21 to -0.0345.

First: Cc1ccc(C2C(C=Nc3c(C)n(C)n(-c4ccccc4)c3=O)=C(c3ccccc3)Oc3ccccc32)cc1 (centres undefined)
Second: Cc1cccc(N=C2NC(=O)/C(=C\c3cccs3)S2)c1
The z-score of the first is lower: -0.137 for the first, 0.692 for the second.

First: O=C1C=C(NCc2ccco2)CCC1
Second: CC1(C)CC(=O)C=C(NCc2ccco2)C1
The z-score of the first is higher: 2 for the first, -0.0748 for the second.

With CC(C)n1c(=S)[nH]c2ccccc2c1=O the z-score was 9.16 (active).
For CCOc1cc2[nH]c(=S)n(C(C)C)c(=O)c2cc1OCC, the z-score was 9.84 (active).
For CC(C)COn1c(=S)[nH]c2ccccc2c1=O, the z-score was 3.03 (active).
Cc1ccc(C)c(NC(=S)c2nc3ccccc3s2)c1 was tested, and the z-score was 8.98 (active).
In the case of CCCN(CCC)c1nc2ccccc2nc1C(C#N)C(=O)OC(C)COC (centres undefined), the z-score is reported as -3.86 (active).
For CCCCN(CCCC)c1nc2ccccc2nc1C(C#N)C(=O)NCCCOC (centres undefined), the z-score was 6.64 (active).
With COC(=O)c1ccccc1NC(=S)NC(NC(=O)c1ccco1)C(Cl)(Cl)Cl (centres undefined) the z-score was 15.3 (active).
With N#Cc1nc(COc2ccccc2)oc1N1CCN(c2cccc(Cl)c2)CC1 the z-score was 3.31 (active).
CCCSc1nc2sc3c(c2c(=O)[nH]1)CCN(Cc1ccccc1)C3 was tested, and the z-score was 3.04 (active).
